# Assay results from PubChem BioAssay (NCATS).
# Inconclusive results are not listed. Where a call stands in place of a potency, no number is given. Calls of active or inactive are those of the source. Calls come from the whole dose curve; as a rule, active = well fitted inhibition curve with a large enough effect; inconclusive = small, poorly fitted or top-dose-only effect; inactive = no such curve, though single readings can be large or run the other way.
# Assay: qHTS to identify inhibitors of the type 1 interferon - major histocompatibility complex class I in skeletal muscle: primary screen against the NCATS Mechanism Interrogation Plate v5.0 (MIPE) Libary (AID 1347411); note: nearly all actives have a fitted effect of over 65% in size
# Details: iHSKM cells + IFN-b, HiBiT-tagged MHC-I luminescence, 24 h; series mostly up to 45.8 µM
# Method in brief: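 IFN-beta-driven (4 ng/ml) HLA-B-HiBit expression in CRISPR-tagged C25cl48 myoblasts; compounds 11-pt, 1:3, max 46 uM, 24 hr exposure; lytic NanoLuc complementation luminescence.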
# Potency is the fitted concentration of half-maximal effect.
row,SMILES,Potency
1,COc1cccc([C@@H](C)NCCCc2ccccc2Cl)c1,inactive
2,N#Cc1ccc(NC(=O)Nc2ccccc2Br)c2n[nH]nc12,inactive
3,c1cc(-c2sc(-c3ccncc3)c(-c3ccncc3)c2-c2ccncc2)ccn1,inactive
4,O=C1C[C@@H](c2ccc(O)cc2)Oc2cc(O)cc(O)c21,inactive
5,CN1CCN(CCOc2cc(OC3CCOCC3)c3c(Nc4c(Cl)ccc5c4OCO5)ncnc3c2)CC1,29.4 µM (active)
6,COc1ccc(C2CC(c3ccccc3)=NN2c2ccc(S(N)(=O)=O)cc2)cc1 (stereo not drawn),inactive
7,O=C(Nc1ccccc1Br)N[C@@H]1CCN(c2ccc(C(F)(F)F)cn2)C1,inactive
8,O=C1C(Cl)=C(NCCN2CCOCC2)C(=O)c2ncccc21,2.94 µM (active)
9,Cc1ccc(C(C)(O)c2nc3ccccc3s2)c(C)c1 (stereo not drawn),inactive
10,O=C(Nc1c(Cl)cncc1Cl)c1ccc(OC(F)F)c(OCC2CC2)c1,inactive
11,CCOC(=O)C1=C(N)Oc2ccc(Br)cc2C1C(C#N)C(=O)OCC (stereo not drawn),inactive
12,CC(=O)Nc1ccc([C@H](C)C(=O)Nc2ncc(C(C)C)s2)cc1,5.87 µM (active)
13,CC(C)(C)c1cc(C(=O)O)c(NC(=O)Nc2ccc3[nH]ncc3c2)s1,inactive
14,CC1CCC(C(=O)N(c2cc(C#CC(C)(C)C)sc2C(=O)O)C2CCC(O)CC2)CC1 (stereo not drawn),inactive
15,Cc1cnc(C(=O)O)c[n+]1[O-],inactive
16,CC(C)(C)COc1ccc(-n2cc(C(=O)O)cn2)cc1C#N,inactive
17,CCOC(CN1C(=O)[C@](CC(=O)Nc2ccc(C)cc2)(NC(=O)Nc2ccc(C)cc2)c2ccccc21)OCC,inactive

row,SMILES,Potency
1,CCn1c(C(=O)N(C2CC2)C2CC2)cc2c3c(ncn3C)c(Nc3cc(C)n(C)n3)nc21,inactive
2,COc1ccc(-n2c(C)c([N+](=O)[O-])c3ccc(O)cc32)cc1,inactive
3,Clc1ccc(CCC(Cn2ccnc2)Sc2c(Cl)cccc2Cl)cc1 (stereo not drawn),inactive
4,Nc1ncnc2c1nc(Cl)n2[C@@H]1O[C@H](CO)[C@@H](O)[C@@H]1O,inactive
5,COC1CCC(N(C(=O)C2CCC(C)CC2)c2cc(C3=CCCCC3)sc2C(=O)O)CC1 (stereo not drawn),inactive
6,O=C(CCN1CCN(C(=O)OCc2cc(Cl)cc(Cl)c2)CC1)c1ccc2[nH]c(=O)oc2c1,inactive
7,O=C(O)c1ccccc1C(=O)Nc1ccc(-c2ccccc2)cc1,29.4 µM (active)
8,C[C@]12CC[C@@H]3c4ccc(O)cc4C[C@@H](CCCCCCCCCS(=O)CCCC(F)(F)C(F)(F)F)[C@H]3[C@H]1CC[C@H]2O (stereo partly drawn),inactive
9,CN(C)Cc1ccc(-c2nc3cccc4c3n2CCNC4=O)cc1,14.7 µM (active)
10,O=C(NC1CCOCC1)c1ccc(-c2cc(-c3cn[nH]c3-c3ccccn3)ccn2)cc1,inactive
11,C[C@H](NC(=O)C(=O)Nc1ccccc1C(C)(C)C)C(=O)N[C@@H](CC(=O)O)C(=O)COc1c(F)c(F)cc(F)c1F,13.1 µM (active)
12,NC(=O)c1cnc(-c2ccc(C3(N)CCC3)cc2)c(-c2ccccc2)c1,inactive
13,O=C(O)c1ccc(-c2c[nH]c3ncc(-c4ccccc4)cc23)cc1C1CCCC1,inactive
14,CCCCCCCCCCCC1=C(O)C(=O)C=C(O)C1=O,inactive
15,COc1cc(N2CCC(N3CCN(C)CC3)CC2)ccc1Nc1ncc(Cl)c(Nc2ccccc2S(=O)(=O)C(C)C)n1,18.6 µM (active)
16,Cc1nc(N)sc1-c1ccnc(Nc2ccc(N3CCOCC3)cc2)n1,3.7 µM (active)
